Measurements from PubChem BioAssay (Tox21).
Records with an inconclusive call do not appear. Active and inactive are the calls of the source. Unless noted, calls follow the shape of the dose curve; as a rule, active = well fitted curve in the direction sought with a large enough effect in the repeat runs; inconclusive = weak or mixed curves; inactive = no such curve, though single readings can be large; an effect the other way counts as inactive or inconclusive.

Experiments:
[1] = qHTS assay to identify small molecule antagonists of the estrogen receptor alpha (ER-alpha) signaling pathway using the BG1 cell line in the presence of 0.1 nM 17-beta-estradiol - cell viability counter screen (AID 1259241); also: nearly all actives have a fitted effect of over 40% in size
Outline: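 Cells were plated and left 24 hr, compounds in DMSO were pinned in, 17beta-estradiol was added to 0.1 nM final, and after 22 hr CellTiter-Fluor reagent was added for 30 min before fluorescence was read.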

[2] = qHTS assay to identify small molecule antagonists of the androgen receptor (AR) signaling pathway using the MDA cell line in the presence of 0.5 nM R1881 - cell viability counter screen (AID 1259242); also: nearly all actives have a fitted effect of over 45% in size
Outline: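 Fluorescence from CellTiter-Fluor, which reports protease activity of live cells, was read 30 min after reagent addition to MDA-kb2 cells that had been incubated 16 hr with compound and 0.5 nM R1881.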

[3] = biological target: Androgen receptor (Homo sapiens) (UniProt P10275); assay: qHTS assay to identify small molecule antagonists of the androgen receptor (AR) signaling pathway using the MDA cell line in the presence of 0.5 nM R1881 (AID 1259243); also: nearly all actives have a fitted effect of over 50% in size; also: potency is read from the fitted curve at half-maximal effect
Sequence of Androgen receptor (Homo sapiens) (P10275 whole entry, looked up): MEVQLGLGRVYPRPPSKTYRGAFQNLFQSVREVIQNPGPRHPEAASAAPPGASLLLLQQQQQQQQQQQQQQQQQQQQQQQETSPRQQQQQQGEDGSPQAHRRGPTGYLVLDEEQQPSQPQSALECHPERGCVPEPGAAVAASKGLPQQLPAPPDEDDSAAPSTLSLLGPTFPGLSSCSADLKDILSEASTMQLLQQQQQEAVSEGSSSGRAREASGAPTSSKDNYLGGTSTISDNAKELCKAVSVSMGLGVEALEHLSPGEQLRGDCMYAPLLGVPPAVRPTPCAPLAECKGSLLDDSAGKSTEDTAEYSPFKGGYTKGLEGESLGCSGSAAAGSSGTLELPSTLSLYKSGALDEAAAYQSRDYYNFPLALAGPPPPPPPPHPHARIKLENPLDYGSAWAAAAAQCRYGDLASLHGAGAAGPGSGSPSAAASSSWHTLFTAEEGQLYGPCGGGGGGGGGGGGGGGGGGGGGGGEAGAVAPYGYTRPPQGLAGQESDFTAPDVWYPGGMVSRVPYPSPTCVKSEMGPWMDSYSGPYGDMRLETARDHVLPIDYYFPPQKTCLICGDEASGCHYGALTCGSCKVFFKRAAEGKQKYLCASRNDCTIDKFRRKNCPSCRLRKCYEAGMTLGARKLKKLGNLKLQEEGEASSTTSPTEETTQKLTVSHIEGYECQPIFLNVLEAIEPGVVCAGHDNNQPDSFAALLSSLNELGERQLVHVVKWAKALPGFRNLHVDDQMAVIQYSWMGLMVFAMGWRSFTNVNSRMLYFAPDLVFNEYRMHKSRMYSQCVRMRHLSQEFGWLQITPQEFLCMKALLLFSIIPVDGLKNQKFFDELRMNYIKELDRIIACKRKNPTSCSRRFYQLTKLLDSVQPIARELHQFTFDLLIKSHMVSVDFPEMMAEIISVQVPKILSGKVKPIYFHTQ
Outline: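 Inhibition of R1881 (0.5 nM final) induced reporter signal was measured in human MDA-kb2 cells; note the MMTV promoter also responds to GR. Exposure lasted 16 hr at 37C.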

[4] = biological target: Estrogen receptor (Homo sapiens) (UniProt P03372); assay: qHTS assay to identify small molecule antagonists of the estrogen receptor alpha (ER-alpha) signaling pathway using the BG1 cell line in the presence of 0.1 nM 17-beta-estradiol (AID 1259244); also: nearly all actives have a fitted effect of over 50% in size
Sequence of Estrogen receptor (Homo sapiens) (P03372 whole entry, looked up): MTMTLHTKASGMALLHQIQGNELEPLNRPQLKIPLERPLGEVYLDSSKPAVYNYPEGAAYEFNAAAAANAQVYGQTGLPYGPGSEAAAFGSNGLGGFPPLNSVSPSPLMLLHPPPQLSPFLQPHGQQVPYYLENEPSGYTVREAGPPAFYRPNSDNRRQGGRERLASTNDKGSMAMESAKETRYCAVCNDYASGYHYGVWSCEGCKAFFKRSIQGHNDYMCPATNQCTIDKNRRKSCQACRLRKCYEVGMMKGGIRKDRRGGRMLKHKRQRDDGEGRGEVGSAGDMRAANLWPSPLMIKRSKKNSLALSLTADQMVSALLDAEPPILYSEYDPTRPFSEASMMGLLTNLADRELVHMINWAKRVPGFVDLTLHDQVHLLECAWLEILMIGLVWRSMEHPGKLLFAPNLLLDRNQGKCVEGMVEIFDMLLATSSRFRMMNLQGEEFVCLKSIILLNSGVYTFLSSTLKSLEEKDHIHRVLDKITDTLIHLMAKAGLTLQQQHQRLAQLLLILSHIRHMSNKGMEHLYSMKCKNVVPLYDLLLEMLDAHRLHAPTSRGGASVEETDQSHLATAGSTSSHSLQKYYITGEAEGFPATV
Outline: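 Quantitative high-throughput screen in VM7Luc4E2 cells: compound plus 0.1 nM E2 (final), 22 h, 37C, 5% CO2; ONE-Glo added, 30 min room temperature, luminescence measured.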

[5] = qHTS assay to identify small molecule HDAC inhibitors (AID 1259364); also: top concentration of the series differs between compounds; nearly all actives have a fitted effect of over 45% in size
Outline: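 Endogenous HDAC class I/II activity was measured in wild-type HCT-116 cells by HDAC-Glo luminescence after 2 h compound treatment.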

[6] = qHTS assay to identify small molecule HDAC inhibitors - cell viability counter screen (AID 1259365); also: series mostly up to about 92 µM; nearly all actives have a fitted effect of over 50% in size
Outline: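 Counter screen in wild-type HCT-116 cells: compounds dissolved in DMSO are pin-transferred onto overnight-plated cells and left 2hr at 37C. ATP-based CellTiter-Glo luminescence then measures viable cells.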

[7] = qHTS assay to identify small molecule antagonists of the sonic hedgehog signaling (Shh) pathway - cell viability counter screen (AID 1259367); also: nearly all actives have a fitted effect of over 55% in size; also: potency is read from the fitted curve at half-maximal effect
Outline: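 Using CellTiter-Fluor, viability of Gli1-Luc reporter 3T3 cells is read by fluorescence in the wells used for the Shh luciferase assay. Treatment lasts 23 hr with conditioned medium, then reagent 1 hr at 37C.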

[8] = qHTS assay to identify small molecule agonists of the sonic hedgehog signaling (Shh) pathway (AID 1259368; calls by dose curve;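 also: NIH/3T3-derived 3T3Gli1-Luc cells carrying a stable Gli1-driven firefly luciferase reporter; series mostly up to about 92 µM; nearly all actives have a fitted effect of over 15% in size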)
Outline: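 Luminescent signal was taken as a measure of Gli1-controlled luciferase expression in stably transfected NIH/3T3-derived cells that had been treated for 24 hr with compounds delivered in DMSO.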

[9] = biological target: Estrogen receptor beta (Homo sapiens) (UniProt Q92731); assay: qHTS assay to identify small molecule antagonists of the estrogen receptor beta (ER-beta) signaling pathway (AID 1259378; active = well fitted inhibition curve with a large enough effect in the signal ratio in the repeat runs, not every such curve was filed as active; the % refers to the signal ratio)
Sequence of Estrogen receptor beta (Homo sapiens) (Q92731 whole entry, looked up, the tested form may be a part): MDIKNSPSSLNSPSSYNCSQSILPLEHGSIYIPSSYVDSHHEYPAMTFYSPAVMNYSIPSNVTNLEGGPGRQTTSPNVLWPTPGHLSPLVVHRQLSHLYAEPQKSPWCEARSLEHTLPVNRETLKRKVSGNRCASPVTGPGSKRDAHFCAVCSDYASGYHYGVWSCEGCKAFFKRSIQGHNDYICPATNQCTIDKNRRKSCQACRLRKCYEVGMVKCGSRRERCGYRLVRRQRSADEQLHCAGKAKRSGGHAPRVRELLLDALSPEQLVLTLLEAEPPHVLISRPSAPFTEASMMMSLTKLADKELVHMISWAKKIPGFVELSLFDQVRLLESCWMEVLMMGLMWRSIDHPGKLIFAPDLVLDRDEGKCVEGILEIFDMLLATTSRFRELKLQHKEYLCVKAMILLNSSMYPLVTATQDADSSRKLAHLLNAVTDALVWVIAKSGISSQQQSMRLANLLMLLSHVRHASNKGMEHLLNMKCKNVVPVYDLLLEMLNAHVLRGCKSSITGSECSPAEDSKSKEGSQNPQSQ
Outline: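 Antagonist mode: compounds added to beta-lactamase reporter HEK293T ER-beta-UAS cells stimulated with E2 (1nM final), 16 hr at 37C. LiveBLAzer B/G FRET substrate, 2 hours room temperature, fluorescence read-out.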

[10] = qHTS assay to identify small molecule agonists of the androgen receptor (AR) signaling pathway in the presence of an antagonist - cell viability counter screen (AID 1259379);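 also: MDA-kb2 human breast cancer cells carrying an MMTV luciferase reporter; series mostly up to about 92 µM; nearly all actives have a fitted effect of over 25% in size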
Outline: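 In MDA-kb2 cells (human breast carcinoma, MMTV-luciferase), compounds at 15 concentrations plus 3.0uM nilutamide; 16 hr, 37C, 0% CO2; CellTiter-Fluor fluorescence read for viability.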

[11] = biological target: Androgen receptor (Homo sapiens) (UniProt P10275); assay: qHTS assay to identify small molecule agonists of the androgen receptor (AR) signaling pathway in the presence of an antagonist (AID 1259381; calls by dose curve; also: nearly all actives have a fitted effect of over 15% in size)
Outline: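 Here, 15-concentration compound series were pin-transferred onto MDA-kb2 MMTV-luciferase cells already dosed with nilutamide (3.0uM final). After 16hr at 37C, ONE-Glo was added and luminescence read 30min later at room temperature.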

[12] = qHTS assay to identify small molecule antagonists of the estrogen receptor beta (ER-beta) signaling pathway - cell viability counter screen (AID 1259382);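 also: HEK293T cells carrying ER-beta-UAS-bla reporter stimulated with estradiol; series mostly up to about 92 µM; nearly all actives have a fitted effect of over 55% in size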
Outline: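 Tox21 10K library tested in qHTS format on ER-beta-bla HEK293T cells stimulated with 1nM E2; 16 hr treatment at 37C. Same-well CellTiter-Glo luminescence served as the cell viability measure.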

[13] = biological target: Estrogen receptor (Homo sapiens) (UniProt P03372); assay: qHTS assay to identify small molecule agonists of the estrogen receptor alpha (ER-alpha) signaling pathway in the presence of an antagonist (AID 1259383; calls by dose curve; also: top concentration of the series differs between compounds; nearly all actives have a fitted effect of over 15% in size)
Outline: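 In VM7Luc4E2 cells, 4,000 per well, compounds at 15 concentrations were co-incubated 22hr at 37C with 10.0nM final ICI-182,780. Luminescence from the stably transfected 4×ERE-luciferase reporter was recorded 30min after ONE-Glo addition.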

[14] = qHTS assay to identify small molecule agonists or antagonists of the thyroid stimulating hormone receptor (TSHR) signaling pathway - wild type cell line counter screen (AID 1259384; calls by dose curve)
Outline: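 Counter screen in untransfected Hek293: compounds (15-point titration, triplicate) plus phosphodiesterase inhibitor Ro20-1724 added after 18 h plating; 30 min RT. Intracellular cAMP via competitive d2/cryptate immunoassay, 1 h incubation.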

[15] = qHTS assay to identify small molecule phospholipidosis (PLD) inducers (AID 1259344; active = well fitted curve in the direction sought with a large enough effect; an effect the other way counts as inactive or inconclusive)
Outline: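 Fluorescent phospholipid staining (LipidTOX Red) measured by automated microscopy in fixed HepG2 cells after 24 h treatment; nuclei counterstained with Hoechst 33342; amiodarone as reference inducer.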

[16] = qHTS assay to identify small molecule agonists of the sonic hedgehog signaling (Shh) pathway - cell viability counter screen (AID 1259366); also: nearly all actives have a fitted effect of over 50% in size
Outline: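 Cells are plated at 2,000 per well and left 4hr at 37C, 5% CO2 before compound addition. After 23hr of treatment, CellTiter-Fluor reagent is added for 1hr at 37C and fluorescence is measured.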

[17] = qHTS assay to identify small molecule agonists of the estrogen receptor beta (ER-beta) signaling pathway - cell viability counter screen (AID 1259380); also: nearly all actives have a fitted effect of over 30% in size
Outline: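 Viability of ER-beta-UAS-bla HEK293T cells was determined by CellTiter-Glo luminescence following 16 hr treatment with test compounds at 37C.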

[18] = qHTS assay to identify small molecule antagonists of the sonic hedgehog signaling (Shh) pathway (AID 1259369; calls by dose curve; also: nearly all actives have a fitted effect of over 45% in size)
Outline: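 Screening used 3T3Gli1-Luc cells at 2,000 per well, compounds delivered in DMSO, and conditioned medium as agonist stimulus; plates incubated 24hr at 37 C and 5% CO2 before a 30min luciferase step.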

[19] = biological target: Estrogen receptor beta (Homo sapiens) (UniProt Q92731); assay: qHTS assay to identify small molecule agonists of the estrogen receptor beta (ER-beta) signaling pathway (AID 1259377; active = well fitted activation curve with a large enough effect in the signal ratio in the repeat runs, not every such curve was filed as active; the % refers to the signal ratio)
Outline: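 Agonist mode cell assay in GripTite HEK293T cells expressing an ER-beta fusion that drives beta-lactamase from an Upstream Activator Sequence; 16 hr compound exposure at 37C, then 2 h LiveBLAzer B/G FRET substrate at room temperature, fluorescence read-out.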

[20] = biological target: Thyrotropin receptor (Homo sapiens) (UniProt P16473); assay: qHTS assay to identify small molecule antagonists of the thyroid stimulating hormone receptor (TSHR) signaling pathway (AID 1259385; calls by dose curve; also: nearly all actives have a fitted effect of over 20% in size; also: potency is read from the fitted curve at half-maximal effect)
Sequence of Thyrotropin receptor (Homo sapiens) (P16473 whole entry, looked up): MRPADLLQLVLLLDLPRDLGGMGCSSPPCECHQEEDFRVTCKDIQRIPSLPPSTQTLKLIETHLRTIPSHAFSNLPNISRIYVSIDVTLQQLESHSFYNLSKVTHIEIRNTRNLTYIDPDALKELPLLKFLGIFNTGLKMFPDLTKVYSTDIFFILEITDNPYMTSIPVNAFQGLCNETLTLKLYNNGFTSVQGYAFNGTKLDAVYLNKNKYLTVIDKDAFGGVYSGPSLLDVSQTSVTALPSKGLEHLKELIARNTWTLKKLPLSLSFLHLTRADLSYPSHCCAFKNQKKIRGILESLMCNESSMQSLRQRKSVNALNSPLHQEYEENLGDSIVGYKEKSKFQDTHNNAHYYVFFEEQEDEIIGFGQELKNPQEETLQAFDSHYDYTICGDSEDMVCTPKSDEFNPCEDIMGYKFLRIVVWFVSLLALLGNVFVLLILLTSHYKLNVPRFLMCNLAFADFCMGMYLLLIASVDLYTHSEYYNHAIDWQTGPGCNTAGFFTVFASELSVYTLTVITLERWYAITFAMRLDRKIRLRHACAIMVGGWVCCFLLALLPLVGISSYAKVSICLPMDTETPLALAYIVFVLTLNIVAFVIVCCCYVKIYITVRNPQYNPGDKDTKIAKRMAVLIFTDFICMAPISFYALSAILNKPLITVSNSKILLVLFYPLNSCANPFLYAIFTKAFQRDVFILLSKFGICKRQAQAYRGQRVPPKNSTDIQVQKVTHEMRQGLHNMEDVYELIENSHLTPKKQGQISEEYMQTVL
Outline: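 Antagonist mode: compound-treated TSHR-expressing HEK293 cells were stimulated with 1.5 ng/mL TSH (final) in presence of Ro20-1724 for 30 min at RT. HTRF cAMP detection after 1 h; each compound tested at 15 concentrations, triplicate.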
% is scaled to controls: 0 for no effect and ±100 for the full control effect.

O=C1OC(CCN2CCCCC2)OC1(c1ccccc1)c1ccccc1 (stereo not drawn)
inactive: outcome [1] | outcome [2] | Potency [3] | Potency [4] | Potency [5] | outcome [6] | Potency [7] | outcome [8] | Potency [9] | Potency [10] | Potency [11] | Potency [12] | Potency [13] | Potency [14]

O=C(O)c1ccc2[nH]cc(CCCCN3CC=C(c4ccccc4)CC3)c2c1
inactive: outcome [1] | outcome [2] | Potency [3] | Potency [4] | outcome [15] | Potency [5] | outcome [6] | Potency [16] | Potency [7] | outcome [8] | Potency [10] | Potency [17] | Potency [11] | Potency [13] | Potency [14]

CC(C)CC#N
active: Potency [7] 27.9 µM
inactive: outcome [1] | outcome [2] | Potency [3] | Potency [4] | Potency [5] | outcome [6] | Potency [18] | outcome [19] | Potency [10] | Potency [11] | Potency [12] | Potency [13] | Potency [14]

O=C(N[C@H]1CN2CCC1CC2)c1cc2ccoc2cn1
inactive: outcome [1] | outcome [2] | Potency [3] | Potency [4] | Potency [5] | outcome [6] | Potency [16] | Potency [7] | outcome [8] | Potency [18] | Potency [9] | Potency [10] | Potency [11] | Potency [12] | Potency [13] | Potency [14] | Potency [20]

Cc1nc(N)nc(N)n1
inactive: outcome [1] | outcome [2] | Potency [3] | Potency [4] | Potency [5] | outcome [6] | Potency [7] | outcome [8] | Potency [10] | Potency [17] | Potency [12] | Potency [13] | Potency [14]

CCOP(=S)(OCC)SCSc1ccc(Cl)cc1
inactive: outcome [1] | outcome [2] | Potency [4] | PLD induction [15] -3.38% [at 7.66 µM] | Potency [5] | outcome [6] | Potency [16] | Potency [7] | outcome [8] | Potency [18] | outcome [19] | Potency [9] | Potency [10] | Potency [17] | Potency [12] | Potency [13] | Potency [14]
active: Potency [20] 30.6 µM

O=CNC(N1CCN(C(NC=O)C(Cl)(Cl)Cl)CC1)C(Cl)(Cl)Cl (stereo not drawn)
active: Potency [3] 30.6 µM
inactive: outcome [1] | outcome [2] | Potency [4] | Potency [5] | outcome [6] | Potency [16] | Potency [7] | outcome [8] | Potency [18] | Potency [9] | Potency [10] | Potency [17] | Potency [11] | Potency [12] | Potency [14] | Potency [20]

Cc1cnc[nH]1
inactive: outcome [1] | outcome [2] | Potency [3] | Potency [5] | outcome [6] | Potency [7] | outcome [8] | outcome [19] | Potency [9] | Potency [10] | Potency [17] | Potency [11] | Potency [14] | Potency [20]

CC(C(=O)c1ccccc1)N(C)C (stereo not drawn)
inactive: outcome [1] | outcome [2] | Potency [3] | Potency [4] | Potency [5] | outcome [6] | Potency [16] | Potency [7] | outcome [8] | Potency [9] | Potency [10] | Potency [11] | Potency [12] | Potency [13] | Potency [14] | Potency [20]
